Screening results from PubChem BioAssay.
GRP78 ERSR act: qHTS for Inducers of the Endoplasmic Reticulum Stress Response (ERSR) in Human Glioma: qHTS; U87-MG GRP78 promoter luciferase reporter, 16 h; Potency, µM, without a hit: at the highest dose activation, actives largely listed as activators; 0.02% of 420,000 active; AID 602332, 2012; active = well fitted activation curve with a large enough effect; also: potency is read from the fitted curve at half-maximal effect; series mostly up to about 76 µM; % of control where 0% means no effect; nearly all actives have a fitted effect of over 35% in size
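Stably transfected U87-MG glioma cells carrying a GRP78-based luciferase sensor; 16 h compound incubation. Luminescence end-point read 10 min after Bright-Glo addition at room temperature.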
TRHR ag: qHTS for Small Molecule Agonists and Allosteric Enhancers of Human TRH Receptor: Primary Screen for Agonists. 0.18% of 360,000 active. TRHR cells, calcium flux fluo-8, FDSS agonist mode. activation, % at 2 µM. AID 493084, 2011; also: 0% is about no effect
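Agonist-mode FDSS calcium read (Ex 480/Em 530, 1 s cycles) in 1536-well TRHR cells with fluo-8 dye, after 10-cycle baseline and 23 nL compound addition; TRH at EC20 (10 nM final) added afterwards for the enhancer phase.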
D1 agonist: Allosteric Agonists of the Human D1 Dopamine Receptor: qHTS | D(1A) dopamine receptor (Homo sapiens), P21728 | activation, % at 2 µM | 1% of 360,000 active | AID 504660, 2011 | HEK293 T-REx D1 cells, calcium flux, agonist mode; also: 0% is about no effect
Target sequence (P21728 whole entry, looked up): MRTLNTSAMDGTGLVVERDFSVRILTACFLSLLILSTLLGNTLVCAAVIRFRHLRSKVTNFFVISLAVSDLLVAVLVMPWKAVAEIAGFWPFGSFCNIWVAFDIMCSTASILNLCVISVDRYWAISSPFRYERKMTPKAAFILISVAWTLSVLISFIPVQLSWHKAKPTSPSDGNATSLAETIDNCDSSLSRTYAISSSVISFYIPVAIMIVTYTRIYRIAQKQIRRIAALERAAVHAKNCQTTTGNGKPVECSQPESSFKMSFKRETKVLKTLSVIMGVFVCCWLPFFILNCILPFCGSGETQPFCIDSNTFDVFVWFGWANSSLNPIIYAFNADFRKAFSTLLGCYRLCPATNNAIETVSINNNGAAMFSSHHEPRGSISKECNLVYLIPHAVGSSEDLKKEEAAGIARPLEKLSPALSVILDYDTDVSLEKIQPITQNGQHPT
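Inducible HEK293 T-REx D1 cells, force-coupled to calcium signalling, were plated at 4000 cells/well with tetracycline and held overnight at 30 C. After no-wash calcium dye loading, compound-evoked calcium rise over 180 s flagged agonists.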
D1 antagonist: Antagonist of Human D 1 Dopamine Receptor: qHTS; activity change, negative = inhibition, % at 10 µM; D(1A) dopamine receptor (Homo sapiens), P21728; HEK293 TREx D1 cells, calcium flux, dopamine EC80; hits give low values; AID 504652, 2011; 3.2% of 360,000 active; in the data active = activity change below about -30%; also: % is scaled to controls: 0 for no effect and ±100 for the full control effect
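HEK293 T-REx cells expressing inducible, force-coupled D1 receptor; no-wash Ca dye, 30–90 min RT. Cmpd → 180 s read at 1 Hz → EC80 DA → 180 s read.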
D1 potentiator: Potentiators of Human D1 Dopamine Receptor: qHTS; HEK293 TREx D1 cells, calcium flux, dopamine EC20 potentiation; potentiation, % at 10 µM; 0.036% of 360,000 active; AID 504651, 2011; in the data active = potentiation above about 30%; also: 0% is about no effect
TRHR enhancer: qHTS for Small Molecule Agonists and Allosteric Enhancers of Human TRH Receptor: Primary Screen for Enhancers; Thyrotropin-releasing hormone receptor (Homo sapiens), P34981; TRHR cells, fluo-8 calcium fluorescence, EC20 TRH enhancement; enhancement, % at 2 µM; 0.66% of 360,000 active; AID 493056, 2011; in the data active = enhancement above about 30%; also: 0% is about no effect
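Enhancer read-out: after compound pinning and an initial kinetic agonist-mode read, an EC20 of TRH (10 nM final) was injected and fluo-8 calcium signal (Ex 480/Em 530) followed at 1 s/cycle for 100 cycles in TRHR-expressing cells.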
Active calls of the source: *; nt = no result given. An excerpt weighted towards active compounds, which were near 4% of everything screened. Rule as the data show it, unless noted: active = activation above about 30%; inactive = the rest.

SMILES	GRP78 ERSR act	TRHR ag	D1 agonist	D1 antagonist	D1 potentiator	TRHR enhancer
O=C(/C=N/O)NCCCCNC(=O)/C=N/O	-4.1%	nt	nt	nt	nt	nt
CC(=O)Nc1cc2c(s1)c1cnn(Cc3ccccc3F)c(=O)c1n2C	nt	-0.5	1.9	-4.3	-6.3	0.5
O=C(c1ccco1)N(Cc1cc2cc3c(cc2nc1N1CCOCC1)CCC3)CC1CCCO1 (stereo unspecified)	-4.0%	nt	nt	nt	nt	nt
CN(C)c1ccc(/C=C/c2ccc3ccccc3n2)cc1	-14.5%	38.2*	138.7*	-5.3	1.9	15.9
CCn1cc2nc(SCC(=O)Nc3cc(OC)ccc3OC)n(Cc3ccc(Cl)cc3)c(=O)c2n1	-1.8%	0.9	1.2	12.2	5.3	11.9
CCN(C(=O)Cn1nc(C)n2c(cc3cc(C)ccc32)c1=O)c1ccccc1	6.0%	-0.6	0.5	-42.7*	-5.5	1.3
CCc1ccccc1OCc1nc2ccc(S(=O)(=O)N3CCOCC3)cc2[nH]1	-0.2%	-0.6	-0.3	nt	0.1	32.6*
O=Cc1c(NCc2ccc(F)cc2)c2ccccc2[nH]c1=O	-4.2%	-0.1	4.2	-36.0*	-8.8	-8.2
COc1ccc(C2CC(=O)N(CCCN(C)CCc3ccc(OC)c(OC)c3)C2)cc1 (stereo unspecified)	-1.7%	-0.2	-0.8	9.0	-5.2	19.3
CCOc1ccc(NC(=O)CSc2nnc(Cn3cnc([N+](=O)[O-])n3)n2CC)cc1	-3.7%	-0.1	2.0	-37.5*	-14.4	1.0
O=c1oc2c(CN3CCCC3)c(O)ccc2cc1-c1ccccc1	-0.3%	6.5	4.4	5.0	-0.6	-3.6
COc1ccc2c(c1)C/C(=C\c1ccc(N(C)C)cc1)C2=O	0.7%	nt	nt	nt	nt	nt
N#CCCN(Cc1cccnc1)S(=O)(=O)c1ccc2ccccc2c1	-2.3%	-0.5	0.2	-36.6*	-0.4	2.5
CC(=O)NN1C(=O)c2ccccc2NC1c1ccccc1O (stereo unspecified)	-3.2%	0.3	1.8	29.4	9.7	33.3*
Cc1cc(C)c2c(C)nn(-c3ccccc3)c2n1	2.6%	-1.2	36.6*	1.4	4.4	-10.1
CCOc1ccc(OCc2cccc(C(=O)N3CCCCCC3)c2)cc1	-14.5%	-0.2	10.1	-20.6	-6.1	-5.2
OCCCc1nc2n(n1)C(c1cccs1)C=C(c1ccc(Br)cc1)N2 (stereo unspecified)	nt	44.8*	39.9*	3.9	4.3	-3.0
CCOc1cccc(C(=O)Nc2ccncc2)c1	-0.8%	0.3	7.2	-32.1*	-4.9	4.6
O=C(Nc1ccc(F)cc1F)Nc1csc2ccccc12	4.3%	2.0	13.0	-33.4*	-4.8	0.9
CCc1ccc(CNc2ncc(-c3cccc(OC)c3)n2C)cc1	nt	0.7	13.0	14.6	-3.2	-1.4
CCC(=O)N1CCc2cc(S(=O)(=O)NCCC(=O)NCc3ccc(OC)cc3)ccc21	-1.9%	0.4	1.1	-43.6*	-0.7	5.7
C[n+]1ccc(CC2C(=[N+]([O-])[O-])C=Nc3ncnn32)cc1 (stereo unspecified)	-0.9%	0.1	0.6	13.5	1.6	10.1
Cn1c(C(=O)NCCCN2CCN(c3ccccc3F)CC2)cc2c(=O)[nH]c3ccccc3c21	-3.4%	0.0	0.7	-40.3*	-7.5	-1.4
COC(=O)c1c(OCc2ccccn2)cc(=O)n2c1CCN(Cc1cccc(C(F)(F)F)c1)CC2	0.2%	nt	nt	nt	nt	nt
CCc1nc(SCC(=O)Nc2ccccc2C(=O)OC)n[nH]1	0.0%	0.3	-0.5	-5.8	3.6	4.1
SMILES	GRP78 ERSR act	TRHR ag	D1 agonist	D1 antagonist	D1 potentiator	TRHR enhancer
Cc1ccc(Oc2ccc(S(=O)(=O)Nc3ccc(C(=O)O)cc3)cc2)cc1	-0.4%	0.0	2.2	-41.7*	-3.5	-4.9
COc1cc(CN2CCN(C(O)(c3ccccc3)c3ccccc3)CC2)cc(OC)c1OC	-3.6%	3.9	9.2	-66.7*	-12.8	2.4
Cc1ccc(NC(=O)CSCC(=O)NC2(C)CCS(=O)(=O)C2)cc1 (stereo unspecified)	-3.0%	-0.3	4.0	-40.1*	nt	5.2
COCC(=O)N1CCN(c2ccc([N+](=O)[O-])cc2)CC1	12.6%	-0.3	3.6	-31.9*	-10.9	3.7
CN(C)c1ccc(NC(=O)c2ccc([N+](=O)[O-])cc2Cl)cc1	-0.7%	0.2	3.4	11.3	-2.5	-2.3
COc1ccc2cc1Oc1ccc(cc1)CC1c3c(cc(OC)c4c3Oc3cc5c(cc3O4)CCNC5C2)CCN1C (stereo unspecified)	-11.6%	-1.0	5.3	-40.6*	-11.8	1.3
COc1nnc(-c2ccc(N3CCOCC3)c(NC(=O)c3ccco3)c2)c2ccccc12	-4.9%	-0.1	0.2	-91.6*	-2.0	13.3
CCNc1ncc2nc(-c3cccs3)c(=O)n(CCC#N)c2n1	-2.8%	nt	nt	nt	nt	nt
CCOc1ccc(N2C(=O)CC(NC3CCN(C(=O)c4cccc(Cl)c4)CC3)C2=O)cc1 (stereo unspecified)	-8.1%	-0.5	6.2	-0.2	-0.3	-2.8
COc1ccc(NC(=O)CN(C)C(=O)c2ccccc2Sc2ncnc3sc(C)c(C)c23)cc1	-2.5%	-0.6	8.1	-11.6	-0.8	-4.0
Cc1ccccc1OCCNc1cc(N2CCCCC2)ccc1[N+](=O)[O-]	0.3%	-1.0	0.3	25.1	0.9	-3.1
O=C(N/N=C/c1ccc(-c2ccccc2[N+](=O)[O-])o1)c1cncc(Br)c1	-0.4%	0.7	1.0	-18.6	-4.5	0.7
COc1ccc(OCC(O)CNC(=O)Nc2ccc(C(C)(C)C)cc2)cc1 (stereo unspecified)	-3.5%	-1.2	0.8	1.9	-10.8	-2.1
NCC(=O)N[C@@H](CCCN=C(N)N)C(=O)NCC(=O)N[C@@H](CCC(=O)O)C(=O)N[C@@H](CO)C(=O)O	-5.2%	nt	nt	nt	nt	nt
CC(C(=O)OCC(=O)Nc1ccc2c(c1)OCO2)N1C(=O)c2ccccc2C1=O (stereo unspecified)	-1.6%	-1.0	21.7	-4.5	-5.5	4.9
C=C1NN(Cc2ccccc2)C(=O)N1c1ccc(OCc2ccccc2)cc1	-3.2%	nt	nt	nt	nt	nt
CC(=O)c1cc(-c2ccccc2)n(CCC(=O)NCc2ccc(C)cc2)c1C	-2.8%	-0.2	2.9	-14.8	-5.5	-7.0
COc1ccc(N2CCN(CCCNC(=O)c3ccc4nc(CCc5ccccc5)oc4c3)CC2)cc1	-0.3%	-0.7	34.7*	-30.5*	-3.1	-5.7
Cc1ccc(S(=O)(=O)c2cn(CC(=O)Nc3ccc4c(c3)OCO4)c3ccccc3c2=O)cc1C	-1.7%	-2.4	6.9	-11.6	-3.7	-2.7
Cc1nc(SCC(=O)Nc2cc(C)on2)c2c(=O)n(C)c(=O)n(C)c2n1	-1.1%	-1.5	2.7	-63.9*	-15.5	3.8
